High-throughput results as filed in PubChem.
An excerpt weighted towards active compounds, which were near 1.6% of everything screened.
KCNH2 3.1 inh – qHTS for Inhibitors of KCHN2 3.1: Mutant qHTS; Potassium voltage-gated channel subfamily H member 2, brain isoform KCNH2 3.1 (human); U2OS KCNH2 3.1, thallium flux FluxOr; hits give low values; activity change, % (tested at about 1.8 µM); 0.95% of 340,000 active; AID 720553, 2013;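 active means maximum activity change below -70%; inconclusive means maximum activity change from -70% to -50%; inactive means maximum activity change above -50%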;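 further: thallium influx rate constant from kinetic fluorescence after stimulation buffer; on the % scale 0 is the no-effect control and ±100 the full control effect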
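Thallium flux via FluxOr fluorescence (Red40 quencher, 45 min loading) in U2OS cells virally expressing the KCNH2 3.1 isoform (1.77 x 10^8 /mL virus, overnight at 37 C). Rate constants from 2-min kinetic reads post-stimulation, normalised to positive and negative controls.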
gsp antagonist – qHTS for Antagonists of gsp, the Etiologic Mutation Responsible for Fibrous Dysplasia/McCune-Albright Syndrome: qHTS. Potency, µM (titrated, usually from 76.9 µM), without a hit: at the highest dose activity change, negative = inhibition, actives largely listed as inhibitors. gsp-mutant cells, cAMP HTRF, 30 min. 0.4% of 340,000 active. AID 624288, 2012; calls by dose curve; cell line not stated here;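 further: intracellular cAMP measured with PDE inhibitor Ro 20-1724 present during compound exposure; potency means the concentration at half of the fitted maximal effect; on the % scale 0 is the no-effect control and ±100 the full control effect; nearly all actives have a fitted effect of over 65% in size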
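Cells in G418 medium, seeded 16-24 h, 37C; buffer exchange to DPBS + 1 mM CaCl2, 0.5 mM MgCl2, 0.05% BSA; cpds in DMSO + […] (300 uM stock), 30 min 37C; HTRF cAMP detection.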
gsp agonist – qHTS for Agonist of gsp, the Etiologic Mutation Responsible for Fibrous Dysplasia/McCune-Albright Syndrome: qHTS. gsp mutant cells, cAMP HTRF, 30 min. 0.13% of 340,000 active. AID 624287, 2012. Potency, µM (top dose mostly 76.9 µM), inactives show at the highest dose activation (cAMP increase), most hits filed as activators; active means well fitted activation curve with a large enough effect; inconclusive means small, poorly fitted or top-dose-only effect, or another doubt; inactive means no such curve, though single readings can be large or run the other way; cell line not stated here;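 further: phosphodiesterase inhibitor Ro 20-1724 added with compounds to block cAMP breakdown; potency means the concentration at half of the fitted maximal effect; nearly all actives have a fitted effect of over 60% in size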
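Cells in DMEM/10% FBS with G418 were pretreated with compounds in DMSO plus […] (300 uM stock) for 30 min at 37C. cAMP was measured by HTRF (cAMP-d2 plus anti-cAMP antibody-K) after 30 min at room temperature.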
GRP78 ERSR act – qHTS for Inducers of the Endoplasmic Reticulum Stress Response (ERSR) in Human Glioma: qHTS; 0.02% of 420,000 active; Potency, µM, without a hit: top-dose activation, actives largely listed as activators; U87-MG GRP78 promoter luciferase reporter, 16 h; active means well fitted activation curve with a large enough effect; inconclusive means small, poorly fitted or top-dose-only effect; inactive means no such curve, though single readings can be large or run the other way; further: potency means the concentration at half of the fitted maximal effect; series mostly up to about 76 µM; % of control where 0% means no effect; nearly all actives have a fitted effect of over 35% in size
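Stably transfected U87-MG glioma cells carrying a GRP78-based luciferase sensor; 16 h compound incubation. Luminescence end-point read 10 min after Bright-Glo addition at room temperature.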
Akt phos inh – HTS Assay for Inhibitors of Akt Phophorylation: Primary Screen. Neuro2A IGF-stimulated pAkt S473 HTRF, 20 min; hits give low values. activity change, % for hits at 50 µM. 0.32% of 360,000 active. AID 651550, 2012; in the data active means activity change below about -80%; inconclusive means mostly about -51% to -80%; further: on the % scale 0 is the no-effect control and ±100 the full control effect
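Neuro2A cells in DMEM with 0.5% FBS, overnight at 37 deg C, given compound at single 50 µM final, then IGF (6 nM final) for 20 min at 37 deg C. Lysed; phospho-Akt Ser473 by HTRF after 24 h, 665/615 ratio.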
hERG WT inh – qHTS for Inhibitors of KCHN2 3.1: Wildtype qHTS; Voltage-gated inwardly rectifying potassium channel KCNH2 (Homo sapiens), Q12809; U2OS, BacMam KCNH2, thallium flux FluxOr; hits give low values; activity change, % at 1.84 µM; 0.37% of 340,000 active; AID 720551, 2013;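 active means maximum activity change below -70%; inconclusive means maximum activity change between -70% and -50%; inactive means maximum activity change above -50%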; further: on the % scale 0 is the no-effect control and ±100 the full control effect
Target sequence (Q12809 whole entry, looked up): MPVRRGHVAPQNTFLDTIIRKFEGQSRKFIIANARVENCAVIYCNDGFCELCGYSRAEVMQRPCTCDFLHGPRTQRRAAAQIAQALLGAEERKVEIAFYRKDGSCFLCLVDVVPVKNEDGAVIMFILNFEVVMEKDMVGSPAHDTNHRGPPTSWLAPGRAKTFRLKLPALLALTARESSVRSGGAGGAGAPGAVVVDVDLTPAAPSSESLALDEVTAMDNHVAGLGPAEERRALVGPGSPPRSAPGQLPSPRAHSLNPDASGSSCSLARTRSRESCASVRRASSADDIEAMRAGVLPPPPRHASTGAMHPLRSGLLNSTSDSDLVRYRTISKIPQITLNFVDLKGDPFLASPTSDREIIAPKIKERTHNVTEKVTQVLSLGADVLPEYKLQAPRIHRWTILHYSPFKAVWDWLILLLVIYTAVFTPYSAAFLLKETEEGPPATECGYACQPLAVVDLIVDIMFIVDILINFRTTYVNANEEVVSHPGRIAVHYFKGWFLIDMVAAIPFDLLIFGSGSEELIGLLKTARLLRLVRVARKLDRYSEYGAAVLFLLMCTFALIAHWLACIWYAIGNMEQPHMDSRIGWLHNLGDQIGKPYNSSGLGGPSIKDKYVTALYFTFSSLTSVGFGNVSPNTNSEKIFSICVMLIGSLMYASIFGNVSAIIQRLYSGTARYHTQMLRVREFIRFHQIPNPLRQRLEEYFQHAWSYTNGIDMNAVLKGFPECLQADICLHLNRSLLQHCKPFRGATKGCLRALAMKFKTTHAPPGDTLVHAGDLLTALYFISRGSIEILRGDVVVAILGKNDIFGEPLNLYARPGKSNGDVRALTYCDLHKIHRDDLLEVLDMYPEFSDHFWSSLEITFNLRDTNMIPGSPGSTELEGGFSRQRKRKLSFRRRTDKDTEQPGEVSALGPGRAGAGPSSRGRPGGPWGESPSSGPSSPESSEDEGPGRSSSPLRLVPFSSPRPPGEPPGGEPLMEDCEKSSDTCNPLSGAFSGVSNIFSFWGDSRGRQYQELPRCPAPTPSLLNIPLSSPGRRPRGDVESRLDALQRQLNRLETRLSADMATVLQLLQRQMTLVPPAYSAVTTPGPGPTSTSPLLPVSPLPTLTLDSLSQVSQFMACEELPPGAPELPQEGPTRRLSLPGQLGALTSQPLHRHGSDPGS
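U2OS cells transduced with wild-type KCNH2 virus are loaded with FluxOr dye for 45 min, and thallium flux is measured in kinetic reads before and after stimulation buffer. Rate constants are normalized to DMSO controls.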
An asterisk follows results filed as active; i = inactive; ? = inconclusive; . = no result shown; [ ] = dose if it differs, or a comment.

SMILES	KCNH2 3.1 inh	gsp antagonist	gsp agonist	GRP78 ERSR act	Akt phos inh	hERG WT inh
COC(=O)c1sc(NC(=O)c2c(OC)cccc2OC)c(C#N)c1C	-1	46%	28µM*	-5%	i	-18
O=C(CCN1Cc2ccccc2OC(c2ccccc2F)C1)N1CCC(N2CCCC(O)C2)CC1 (stereo not given)	.	.	.	-1%	.	.
CCCc1cc(C(=O)N/N=C/c2ccc(CC)s2)c2ccccc2n1	-7	-8%	-7%	-4%	-118%*	13
C(=C\c1ccnc2ccccc12)/c1ccc(N2CCN(c3ccc(/C=C/c4ccnc5ccccc45)cc3)CC2)cc1	.	.	.	-3%	.	.
COc1ccccc1OCCSc1nnnn1C1CCCCC1	-20	-5%	-4%	9%	.	-8
Cn1nnnc1SCCNCc1ccc(Cl)cc1	-95*	16%	-15%	-4%	i	0
Cc1cccc(-c2cccc(C(=O)N3CCc4c(cnc(C)c4CNC(=O)c4cncs4)C3)c2)c1	.	.	.	-4%	.	.
Cn1c(=O)[nH]c(=O)c2c1nc(SCCN1CCCCC1)n2Cc1ccccc1	-74*	1%	0%	1%	i	-40
CCOC(=O)C1C(=O)CC(C)(O)C(C(=O)OCC)C1/C=C/c1ccccc1 (stereo not given)	-106*	-19%	?	-3%	i	-1
COC(=O)[C@@]12CCCN1[C@H](c1ccc(-c3cccc(Cl)c3)c(OC)c1)[C@H]1C(=O)N(C)C(=O)[C@H]12	-100*	?	-7%	-1%	i	-1
Cc1cc(C)nc(NC(=NCCc2c[nH]c3ccccc23)NC(=O)C(C)(C)C)n1	-88*	?	-20%[15.4 µM]	-3%	i	9
Cc1cccc(CNC(=O)c2cnn(-c3ncc(C)c(-c4ccc(F)cc4)n3)c2C)n1	.	.	.	-2%	.	.
CCCCCCCCCCCC[N+](C)(C)Cc1ccccc1	.	.	.	-7%	.	.
O=C(NCc1nnc2c(C(F)(F)F)cc(Cl)cn12)c1cccnc1	0	2%	?	-4%	.	33
Cc1ccc(C(=O)ON=C2CCN(c3ccc([N+](=O)[O-])cc3)CC2)cc1	-103*	-2%	-6%	-1%	i	-109*
Cc1cccc(CN2CCC(C(=O)Nc3cccc(-c4cccc(F)c4)c3)CC2)n1	-94*	-11%	16%	0%	i	-74*
COc1cc(/C=C/C(=O)OCC(=O)NC2CCS(=O)(=O)C2)ccc1OC(F)F (stereo not given)	-167*	5%	17%	1%	i	4
Cc1ccc(S(=O)(=O)N2CCN(C(=O)CSc3nc4ccccc4c(=O)[nH]3)CC2)cc1	-2	6%	14%	0%	-95%*	2
Cc1ccc2nc(N(CCCN(C)C)C(=O)CN3C(=O)c4ccccc4C3=O)sc2c1	-87*	-5%	-1%	-7%	i	34
O=C(Nc1nc(-c2ccccn2)cs1)c1ccc(-c2ccccc2F)o1	4	-18%	1%	32µM*	i	-3
Clc1cccc[n+]1CCCCCC[n+]1ccccc1Cl	.	.	.	-2%	.	.
C=C1CSc2nc(=O)c3c4c(sc3n21)CCC4	0	-5%	?	-5%	-115%*	-1
O=C(N/N=C\c1ccc(Cl)cc1)C1=NOC2COC3(CCN(c4ccc([N+](=O)[O-])cc4)CC3)OCC12 (stereo not given)	-103*	-22%	21%	-2%	i	-38
CC(=O)Nc1nc(-c2ccc3c(c2)OCO3)cs1	7	-7%	17%	0%	i	-13
COC(=O)[C@@]1(C)[C@H]2C(=O)N(Cc3ccccc3)C(=O)[C@H]2[C@H]2CN=C(SC)N21	-1	9%	.	1%	i	-3
SMILES	KCNH2 3.1 inh	gsp antagonist	gsp agonist	GRP78 ERSR act	Akt phos inh	hERG WT inh
COc1cc2nccc(Oc3ccc(NC(=O)Nc4ccc(F)cc4F)c(F)c3)c2cc1OC	.	.	.	-1%	.	.
COC(=O)c1cc(NC(=O)CC2CCCC2)cc(C(=O)OC)c1	-73*	4%	14%[15.4 µM]	-4%	i	0
Cc1ncc2c(c1CNC(=O)c1ccccc1F)CCN(C(=O)c1ccc3c(c1)OCCO3)C2	.	.	.	-3%	.	.
COC(=O)c1cc(S(=O)(=O)NCC2CCN(Cc3ccc(Cl)cc3)CC2)c[nH]1	?	14%	2%	-2%	i	-34
OCC(O)COc1ccc(Cl)cc1 (stereo not given)	.	.	.	-3%	.	.
O=C(Nc1ccc2c(c1)OCCO2)C1CCCN(S(=O)(=O)c2cccs2)C1 (stereo not given)	.	-17%	-31%	0%	-108%*	-1
O=C1CC(C(=O)N2CCOc3ccc(CN4CCC(Oc5cccnc5)CC4)cc3C2)c2ccccc21 (stereo not given)	.	.	.	0%	.	.
CCCOC(=O)NC(CC)COC(=O)Nc1cccc(C)c1C (stereo not given)	-1	-3%	-7%	1%	-116%*	-8
COC(=O)c1nnn(-c2ccc(Cl)c(Cl)c2)c1C(=O)OC	-5	3%	-31%[15.4 µM]	-3%	i	0
COc1ccc(OC)c(-c2cc(Cl)c3c(c2)CC(CNC(=O)[C@@H]2CCCN2C(C)=O)O3)c1 (stereo not given in full)	.	.	.	-3%	.	.
CO[C@H]1C[C@@H]2C[C@H](O)C[C@@H](CC(=O)O[C@@H](/C=C\CC(C)C)C[C@@H]3CC[C@H](C)[C@@H](C1)O3)O2	.	.	.	-3%	.	.
Cc1ccc(S(=O)(=O)NCC(=O)OC2CCOC2=O)cc1 (stereo not given)	-95*	-3%	4%	-3%	i	-126*
CC1CCN(C(=O)CCCC(=O)N2CCC(C)CC2)CC1	20	25%	17%	2%	i	-71*
CSc1nnc(CCNC(=O)/C=C/c2cccc(F)c2)n1-c1ccc(F)cc1	.	.	.	-4%	.	.
COc1ccc(CN2CCc3nnc(CCc4ccccc4)n3CC2)c(OC)c1C	.	.	.	-1%	.	.
Cc1ccc(-n2c(C)nc3oc4ccccc4c(=O)c3c2=O)cc1	10	12%	?	8%	i	-8
COc1ccc(-n2nnc3c(=O)n(CC(=O)NCC4CCCO4)cnc32)cc1 (stereo not given)	14	35%	7.9µM*	-4%	i	4
O=C(Nc1c(C(=O)Nc2cccc(F)c2)oc2ccccc12)c1ccc2c(c1)OCO2	-14	-1%	47%	-2%	-112%*	0
